Among all 360,000 compounds or so, about 11,000 (3.1%) were called active. Entries that show only a call come without a potency. Inconclusive results (about 4%) are left out. The sample holds actives, similar compounds and a random draw of the others, so the mix is not that of the screen. Unmarked numbers belong to inactive results. Calls come from the whole dose curve; as a rule, active = well fitted inhibition curve with a large enough effect; inconclusive = small, poorly fitted or top-dose-only effect; inactive = no such curve, though single readings can be large or run the other way.
molecular target: Schistosoma mansoni thioredoxin glutathione reductase (TGR) (UniProt Q962Y6); assay: qHTS Assay for the Inhibitors of Schistosoma Mansoni Peroxiredoxins; details: purified TGR, DTNB reduction, TNB absorbance 405 nm; series mostly up to 114 µM; note: nearly all actives have a fitted effect of over 60% in size
In short: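 Kinetic colorimetric format: TGR-catalysed, NADPH-driven DTNB reduction monitored via TNB absorbance. Enzyme dispensed at 20 nM; compound exposure 15 min at room temperature before reaction start.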
Potency is the fitted concentration of half-maximal effect.

| Structure (SMILES) | Potency | activity change, negative = inhibition |
| --- | --- | --- |
| Cc1nc(SCC(=O)Nc2ccc(C(=O)O)cc2)n[nH]1 | inactive |  |
| CN1CCN(c2oc(-c3ccc(COc4ccc(Cl)cc4)o3)nc2C#N)CC1 | inactive |  |
| Cc1c(-c2ccccc2)n[nH]c1C(=O)N=Nc1c(O)[nH]c2ccccc12 | inactive |  |
| Cc1ccc(C)c(N2CCN(C(c3ccccc3)c3nnc(-c4ccccc4)o3)CC2)c1 (stereo not drawn) | inactive |  |
| Cc1oc(C)c2c(=O)cc(-c3ccc4c(c3)OCO4)cc(OC(=O)c3ccc(Cl)cc3)c12 | inactive |  |
| COc1ccc2c(Cl)c(C(=O)NCc3ccco3)sc2c1 | inactive |  |
| CCOc1ccccc1NC(=O)C1=C(C)Nc2ncnn2C1c1ccc(NC(C)=O)cc1 (stereo not drawn) | inactive |  |
| O=[N+]([O-])c1cnc2ccc3ccccc3c2c1 | inactive |  |
| Cc1ccc(Cn2c(C)c3cnn(CC(=O)NCc4ccccn4)c(=O)c3c2C)cc1 | 35.5 µM (active) |  |
| CC(C)CN1CCNC(=O)C1CC(=O)N(C)CC1CCOCC1 (stereo not drawn) |  | -22.3% [at 57.1 µM] |
| CCOCCCn1c(SCC(=O)Nc2ccc(CC)cc2)nc2ccccc2c1=O | inactive |  |
| COc1ccc(Cc2nc3ccc(C(=O)NCc4ccccc4C)cc3o2)cc1 | inactive |  |
| COc1ccc(C(=O)C2CN(C)CC2C(=O)c2ccc(OC)cc2)cc1 (stereo not drawn) | inactive |  |
| COC(=O)C1=C(C)NC(=O)/C1=C/c1ccc(CNS(=O)(=O)c2ccc(C)cc2)o1 | 22.4 µM (active) |  |
| CCn1cc(C(=O)OCC(=O)Nc2cc(C)cc(C)c2)c(=O)c2ccc(C)nc21 | inactive |  |
| COc1ccc(C2/C(=C(/O)c3ccc(OC(C)C)cc3)C(=O)C(=O)N2CCCN2CCOCC2)cc1 (stereo not drawn) | 20 µM (active) |  |
| COc1cc(OC)cc(C(=O)Nc2ccc3nc(Nc4cccc(C(F)(F)F)c4)cc(C)c3c2)c1 | inactive |  |
| Cc1cccc(NC(=O)N2CCN(C)c3ncccc32)c1C | inactive |  |
| C=CCn1c(=S)[nH]c2scc(-c3ccco3)c2c1=O | 8.91 µM (active) |  |
| Cc1ccc(-n2ncc3c(NCCCn4ccnc4)ncnc32)cc1Cl | inactive |  |
| Cc1cccc(N2CCN(C(=O)CCn3c(=O)c4cccn4c4cccnc43)CC2C)c1 (stereo not drawn) | inactive |  |
| CCOc1ccccc1-n1c(SCC(=O)NCc2ccco2)nnc1-c1ccncc1 | 44.7 µM (active) |  |
| O=C(NCC(c1ccco1)N1CCc2ccccc21)c1cccc(F)c1 (stereo not drawn) | inactive |  |
| CCOC(=O)c1ccc(NC(=O)C2CCN(S(=O)(=O)c3ccc4c(c3)CCCC(=O)N4)CC2)cc1 | inactive |  |
| Fc1ccc(-c2ccc(-c3nn4c(-c5ccco5)nnc4s3)o2)cc1 | 50.1 µM (active) |  |
| C=CCn1c(SCC(=O)NCC2CCCO2)nc2sc(C)c(C)c2c1=O (stereo not drawn) | inactive |  |
| CCN(CC)S(=O)(=O)c1ccc(C(=O)N=c2sc3cccc(OC)c3n2C)cc1 | inactive |  |
| COc1cc(C2CC(=O)N3CN(Cc4ccccc4)CSC3=C2C#N)ccc1OCc1ccccc1 (stereo not drawn) | 8.91 µM (active) |  |

— PubChem BioAssay AID485364 (National Center for Advancing Translational Sciences (NCATS), 2010)
